Most compounds without a hit are left out; they make up all but 1.6% or so of the library.
STAT1 inh – STAT1 signaling inhibition | NIH 3T3 STAT1-luciferase reporter, IFN-gamma, luminescence | inhibition, % at 5.5 µM | 200,000 compounds, 0.35% hits;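 active = inhibition above a set limit, the mean inhibition across all tested compounds plus 3 SD, cut at about 34% in these data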;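 note: 0% = IFN-gamma with DMSO and 100% = IFN-gamma with 300 µM nifuroxazide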
Platelet DG rel – modulates dense granule release in human platelets; human platelet-rich plasma, SFLLRN dense granule ATP release, luminescence; inhibition, %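 (compounds screened at 7.5 µM in platelet-rich plasma)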; 300,000 compounds, 0.22% hits; AID 1663;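 active = mean replicate score, as percent of positive control, at or above 50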
STAT3 inh – inhibitors of IL-6 induced STAT3 signaling | U3A cells, IL-6 STAT3-luciferase reporter, luminescence; host cell line lacks STAT1 | inhibition, % at 5.5 µM | 190,000 compounds, 0.89% hits | AID 862;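 active = inhibition above the mean inhibition across all screened compounds plus 3 SD, cut at about 44% in these data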;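 note: 0% = DMSO only wells and 100% = 100 µM nifuroxazide control wells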
PPC-1+TRAIL kill – PPC-1 cancer cell killing with TRAIL present | PPC-1 cells + TRAIL, ATPLite viability luminescence | cell killing (% activity), % at 4 µM or 5 µM | 220,000 compounds, 0.41% hits | AID 1443;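 active = cell killing above 50% in the first pass at 4 µM, then a duplicate retest at 5 µM averaging 50% or more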;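 note: plate controls were cells with TRAIL plus DMSO for no effect and medium-only wells lacking cells for full effect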
C8 TRAIL sens – caspase-8 TRAIL sensitization | NB7+C8 cells + TRAIL, ATPlite viability luminescence | inhibition (viability loss, TRAIL sensitization), % at 10 µM | 360,000 compounds, 1% hits | AID 624354;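 active = compounds causing at least 50% loss of cell viability in the single-dose screen, relative to plate controls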
* marks the source's active call; other numbers are inactive results; · = not tested or not shown.

SMILES	STAT1 inh	Platelet DG rel	STAT3 inh	PPC-1+TRAIL kill	C8 TRAIL sens
COc1cc(/C=N/Nc2ccc(Cl)c(C(=O)O)c2)ccc1OCC(=O)N1C(C)CCCC1C (centres undefined)	9.7	-5.1	-5.1	-5.6	-17.8
Cn1ncc2c(O/N=C(\N)c3ccc(C(C)(C)C)cc3)ncnc21	·	5.4	·	18.7	92.1*
O=C(NC1CC1)c1cccc2c1C(=O)c1ccc(N3CCC(Cc4ccccc4)CC3)cc1S2(=O)=O	·	·	·	·	23.0
COc1ccc(S(=O)(=O)N2CCC(C)CC2)cc1OC	·	3.6	·	·	18.5
CCCCCCCCCCCCCCCC[N+](C)(C)Cc1ccc(F)cc1	·	·	·	·	54.3*
CCOC(=O)C1CCN(C(=O)Cn2nc(C)n3c(cc4cc(F)ccc43)c2=O)CC1	·	50.4*	·	·	-5.9
CN(C)c1ncnc2c1ccn2C1OC(CO)C(O)C1O (centres undefined)	·	·	·	·	78.2*
Cc1c(O)ccc(/C=N/Nc2ncccc2[N+](=O)[O-])c1O	·	63.4*	·	·	39.0
CCOP(=O)(OCC)/C(=N/OC(=O)c1ccc(Cl)cc1Cl)C(N)=O	·	2.5	·	3.8	6.8
CCc1ccc(Nc2nnc(SCC(=O)Nc3ccc(C(=O)O)cc3)s2)cc1	·	5.1	·	41.6	58.9*
CSc1ccc(CN2CCC2(C)C(=O)Nc2ccc3c(c2)OCO3)cc1 (centres undefined)	·	·	·	·	-5.4
COc1ccc(CNC[C@H]2O[C@@H](n3ccc(=O)[nH]c3=O)[C@H](O)[C@@H]2O)cc1	·	·	·	·	4.6
CCCCCc1ccc(OCCCC[n+]2ccccc2)c(CCCCC)c1	31.5	-5.8	19.6	23.8	79.1*
CCc1sc(C(=O)Nc2ccc3c(c2)OCO3)cc1C	·	·	·	·	32.8
Cc1noc(N)c1C(=O)Nc1ccc(C(C)(C)C)cc1	-46.9	13.6	5.7	30.2	55.6*
CCc1nc2ccc(C(=O)Nc3cccc(OCC(=O)N(C)C)c3)cn2c1N(CCC(C)C)CCN(C)C	·	·	·	·	-5.7
Cc1cc(C(=O)NCc2ccco2)c2ccccc2n1	-5.2	-6.7	-0.4	-15.8	-23.2
C[C@@H]1CN([C@@H](C)CO)C(=O)CCCn2nncc2CO[C@H]1CN(C)S(=O)(=O)c1ccccc1F	·	·	·	·	-5.4
CCOC(=O)c1sc2nc(CC(=O)OC)nc(NCCN(CC)CC)c2c1C	5.0	0.6	5.7	28.7	-38.4
C[C@@]12C(=O)OC(=O)[C@]1(C)C1CCC2O1	·	·	·	·	64.7*
Brc1cccc(-c2nc3c4ccccc4ccn3c2Cc2ccsc2)c1	·	·	·	·	34.4
Cn1cc(CN(CCO)Cc2cccs2)c(-c2cccc(Cl)c2)n1	-1.2	57.5*	2.9	22.1	-13.4
COc1cc2c3nnc(-c4ccc(F)cc4)c-3cn(Cc3ccc(F)cc3)c2cc1OC	-5.4	2.9	3.6	11.2	0.7
O=C1/C(=C/c2ccc([N+](=O)[O-])cc2)CCc2ccccc21	·	49.6*	·	32.9	·
Cc1ccc(S(=O)(=O)/N=C(\c2ccc(F)cc2)n2c(C)nc3ccccc32)cc1	4.5	51.7*	7.1	8.9	2.1
SMILES	STAT1 inh	Platelet DG rel	STAT3 inh	PPC-1+TRAIL kill	C8 TRAIL sens
O=C(Nc1ccc(Cl)c(Cl)c1)c1ccc(Cl)c(Cl)c1	·	-3.1	·	2.0	-1.1
Cc1ccc2c(C)c(C(=O)N3CCCC(C(N)=O)C3)oc2c1C (centres undefined)	·	-2.2	·	·	-10.0
N/C(=N\N=C\c1ccc(O)c(O)c1)c1nonc1N	·	104.8*	·	0.8	-2.3
COC(=O)C1=C(C)N(Cc2ccccc2)C(=NCc2cccc(C(F)(F)F)c2)N[C@H]1c1cccc(F)c1	·	3.9	·	·	48.5
O=C(c1ccc(Cl)cc1)c1cnc(-c2ccc(Cl)cc2)s1	10.9	1.4	11.8	12.5	-4.3
COc1ccc(C(=O)Nc2ccc(N3CCOCC3)cc2)cc1OC	-13.1	66.2*	0.5	38.2	6.2
CCCCNS(=O)(=O)c1cccc(NC(=O)[C@@H]2O[C@H](CO)[C@H](O)[C@H](O)[C@H]2O)c1	·	·	·	·	4.5
C#CC(=O)CC1(CN(Cc2ccccc2)C(=O)OC(C)(C)C)CCCCC1	·	·	·	·	94.3*
Cc1ccccc1C(=O)Oc1cccc(Nc2ncnc3ccccc23)c1	24.3	-5.3	66.8*	·	4.1
COc1ccc(NC(=O)CCS(=O)(=O)c2ccc3nc(C)sc3c2)cc1OC	·	74.4*	·	·	-5.1
COc1ccccc1/C=C/C=N/n1c(-c2cc(-c3ccccc3)n[nH]2)n[nH]c1=S	·	-4.0	·	9.9	58.2*
Cc1cc(OCC(=O)Nc2ccncc2)ccc1Cl	·	-10.9	·	·	-2.6
COc1ccc(Br)cc1CNC(=O)c1ccc2c(c1)N(C)CCS2	·	97.1*	·	·	26.3
CCOC(=O)CSc1nnc(NC(=O)c2ccc3c(c2)OCO3)s1	·	1.3	·	·	69.7*
N/C(=N\OC(=O)c1ccc(Cl)cc1Cl)c1ccc(Cl)cc1	-30.5	-17.8	42.6	17.8	87.5*
CSc1ccc(C(=O)/C=C/c2ccc(N)cc2)cc1	-15.1	20.3	5.5	44.2	54.5*
CCOC(=O)C(=O)N(C)c1c(CC)nc2c(OCc3cccc(OC)c3)cccn12	·	·	·	·	-6.1
O=C(Cc1ccsc1-c1ccccc1)NO	5.3	-7.7	2.1	6.8	63.2*
Cc1ccc(/C=C/C(=O)O)cc1S(=O)(=O)N1CCCCC1	·	65.4*	·	-4.8	7.4
Cc1nnc(NC(=O)c2nc(S(=O)(=O)Cc3ccccc3)ncc2Cl)s1	·	-18.9	·	·	82.9*
Cc1nn(CC(=O)Nc2cccnc2)c(C)c1[N+](=O)[O-]	-6.2	61.4*	10.8	1.9	5.2
COc1ccc(Cc2nnc(N/N=C/c3ccc(Br)cc3)[nH]c2=O)cc1OC	·	-2.4	·	-6.8	-4.1
O=C(Nc1ccc2c(c1)CCC2)c1ccccc1F	-87.3	-14.9	27.4	6.1	56.7*
COc1ccc(C(=O)Nc2ccc(N3CCCC3)cc2)cc1OC	·	79.0*	·	·	22.5
CCOC(=O)C1CCCN(C(=O)c2ccc3c(c2)C(C)(C)CCC3(C)C)CC1 (centres undefined)	·	·	·	·	16.3
SMILES	STAT1 inh	Platelet DG rel	STAT3 inh	PPC-1+TRAIL kill	C8 TRAIL sens
COCc1cccc(-c2csc(C(C)(O)c3cccc(F)c3)n2)c1 (centres undefined)	·	·	·	·	-11.0
Nc1nc2ccc(Cl)cc2cc1C(=O)NCc1ccc(Oc2ccccc2)cc1	·	·	·	·	17.9
Cc1c(C(=O)NCc2ccccc2C(F)(F)F)sc(=O)n1Cc1ccc(F)cc1	·	·	·	·	-0.9
CCCC(=O)Nc1cccc(NC(=O)c2ccccc2Br)c1	7.8	85.6*	13.6	6.5	8.8
Cc1ccc(-n2[nH]c(C)c(C=Nc3ccc4[nH]c(=O)[nH]c4c3)c2=O)cc1C	-2.8	1.9	2.4	40.0	51.3*
O=C1Nc2ccccc2N(C(=O)c2c(F)cccc2F)C1c1nc2ccccc2[nH]1 (centres undefined)	·	·	·	·	77.2*
COc1ccccc1N1CCN(C(=O)C2CCCN(S(=O)(=O)c3ccc4c(c3)oc(=O)n4C)C2)CC1 (centres undefined)	·	-8.4	·	·	12.0
COc1cccc(/C=N/NC(=O)c2cc(-c3cccn3C)n[nH]2)c1O	-2.6	19.1	9.9	30.1	54.8*
COc1cc(C=NNc2ccccc2)ccc1OC(=O)c1ccccc1	·	·	·	·	6.7
CC1CCc2cc(F)ccc2N1C(=O)CCl (centres undefined)	24.5	·	9.7	18.4	94.0*
COc1cccc(-c2sc3ccc(OC)cc3c2-c2cnc(N3CCOCC3)nc2)c1	·	·	·	·	-3.7
C#CCNC(=O)C[C@@H]1C[C@@]2(C(=O)OCC)CCCC=C2N(CCCCCCCC)C1=O	·	·	·	·	4.8

Screening data (PubChem)
